hNpr1 antagonist = Natriuretic polypeptide receptor (hNpr1) antagonism - Primary qHTS. Atrial natriuretic peptide receptor 1 (Homo sapiens), P16066. HEK293 hNpr1 GloSensor cGMP, ANP-stimulated luminescence. Potency, µM (doses to about 46.3 µM), usual class: inhibitors. actives 1.6% (n = 76,000). AID 1347048, 2019; calls by dose curve; further: nearly all actives have a fitted effect of over 60% in size
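HEK293 cells stably expressing human Npr1 and cGMP GloSensor pGS-40F, loaded 2 h with 2% GloSensor reagent, given compound 30 min at room temperature. Luminescence read before and 20 min after 0.1 nM hNppA.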
Luciferase inh = Firefly luciferase inhibition profiling of diverse chemical library using quantitative high-throughput screening | purified P. pyralis luciferase, luminescence, biochemical | Potency, µM (highest dose often 115 µM), usual class: inhibitors | actives 2.5% (n = 76,000) | AID 1347043, 2019; further: nearly all actives have a fitted effect of over 65% in size
Target sequence (P08659 whole entry, looked up): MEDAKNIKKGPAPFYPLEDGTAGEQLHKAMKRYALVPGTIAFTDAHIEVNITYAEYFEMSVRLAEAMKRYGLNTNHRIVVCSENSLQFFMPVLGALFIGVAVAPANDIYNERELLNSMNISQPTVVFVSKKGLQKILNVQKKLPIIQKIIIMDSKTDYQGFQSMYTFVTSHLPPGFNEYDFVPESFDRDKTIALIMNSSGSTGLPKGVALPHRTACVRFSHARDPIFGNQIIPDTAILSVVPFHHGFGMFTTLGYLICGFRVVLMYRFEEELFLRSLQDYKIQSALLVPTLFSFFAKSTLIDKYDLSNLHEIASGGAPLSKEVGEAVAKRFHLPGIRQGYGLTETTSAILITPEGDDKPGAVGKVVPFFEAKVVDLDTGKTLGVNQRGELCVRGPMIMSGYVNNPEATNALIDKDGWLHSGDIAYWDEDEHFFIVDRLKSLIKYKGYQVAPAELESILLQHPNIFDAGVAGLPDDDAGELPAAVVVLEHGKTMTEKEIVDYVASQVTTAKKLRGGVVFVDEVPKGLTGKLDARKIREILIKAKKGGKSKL
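Purified 10nM P. pyralis luciferase with 10uM D-luciferin and 10uM ATP in 50mM Tris acetate pH 7.5, 10mM Mg acetate, 0.01% Tween-20, 0.05% BSA. qHTS titration; luminescence read by CCD imager.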
3T3 cytotox = Cytotoxic Profiling in NIH 3T3 Cell Line of Diverse Libraries Using Quantitative High-Throughput Screening; NIH 3T3 viability, CellTiter-Glo ATP luminescence, 48-72 h; Potency, µM (doses to about 96.7 µM), actives largely listed as inhibitors; actives 4.3% (n = 94,000); further: nearly all actives have a fitted effect of over 55% in size
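NIH 3T3 cells at 400 cells/well received 23 nL of compound by pintool and were incubated 48 or 72 h at 37 °C. Viability was read as ATP-coupled CellTiter-Glo luminescence.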
HEK293 tox = Cytotoxic Profiling in HEK 293 Cell Line of Diverse Libraries Using Quantitative High-Throughput Screening. Potency, µM (highest dose often 115 µM), hits mostly inhibitors. actives 6.6% (n = 94,000). AID 1345083, 2018. HEK 293 viability, ATP luminescence (CellTiter-Glo), 48-72 h; further: nearly all actives have a fitted effect of over 60% in size
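ATP-coupled CellTiter-Glo luminescence served as viability read-out, recorded 10 min after reagent addition at room temperature. HEK 293 cells, 250 cells/well, had been incubated with pintool-transferred compound for 48 or 72 hr at 37 degree Celsius.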
A number is an active result; . = inactive; ? = inconclusive; / = no result given. A selection: hits, their analogues and other compounds. The true share with any hit is near 11%. Unless noted, the call rests on the fitted dose curve; in most records, active means well fitted curve in the direction sought with a large enough effect; inconclusive means small, poorly fitted or top-dose-only effect, or another doubt; inactive means no such curve, though single readings can be large; an effect the other way counts as inactive or inconclusive.

SMILES	hNpr1 antagonist	Luciferase inh	3T3 cytotox	HEK293 tox
Cc1c(-c2ccccc2F)[nH]c2ccc(CNC(=O)CCN3CCCO3)cc12	.	16µM	?	?
CC(NC(=O)c1ccc2cccc(F)c2n1)c1ccccc1-n1cccn1 (stereo not drawn)	.	35µM	?	?
COc1ccc(CNC(=O)CCC2CCN(S(=O)(=O)c3ccccc3)CC2)cc1OC	.	.	.	?
COc1ccc(NC(=O)CN2C(=O)NC3(CCC(C(C)(C)C)CC3)C2=O)c(OC)c1 (stereo not drawn)	.	.	?	35µM
CC(=O)N1CC[C@H](c2nnc(Cc3c[nH]c4ccccc34)o2)C1	.	.	.	.
COc1cc(-c2cc3c(nc2-c2ccccc2)nc(C(=O)NCCN(C)C)n3C)ccn1	.	.	?	?
Nc1cccc(-c2ccc(N3CCOCC3)nn2)c1	?	3.16µM	?	?
CCc1ccc(C(=O)N2C[C@@H](CO)[C@H](c3nc(C)no3)C2)cc1	.	.	.	.
COc1ccc(C(=O)N[C@@H]2C=C[C@@H](c3c(C)nn(-c4ccccc4)c3C)C2)cc1	.	.	?	?
CNC(=O)N1CCC2(CC1)CC(N(Cc1ccc(F)cc1)C1CC1)CCO2 (stereo not drawn)	.	.	.	.
CNC(=O)[C@@H]1CN(C(=O)c2cc3ccc(OC)cc3[nH]2)C[C@H]1C1CCN(C)CC1	.	.	.	.
O=C(NC1CCN(c2cc(-c3cccs3)[nH]n2)CC1)c1cccc(Cl)c1	.	.	?	45µM
c1ccc2c(c1)COC1(CCNC1)CN2CC1CCCCC1 (stereo not drawn)	/	/	32µM	79µM
CN1CCC(C(=O)N2Cc3ccccc3CC3(CCCN(C)C3)C2)CC1 (stereo not drawn)	/	/	?	.
COc1ccc(C(=O)NC2CCCN(c3ccnc4ccnn34)C2)cc1 (stereo not drawn)	/	/	?	32µM
O=C(Cn1ccn2nc(-c3ccc(F)cc3)c(CO)c2c1=O)N1CCN(c2ccccc2)CC1	.	.	.	.
O=C(Cc1c[nH]c2ncc(-c3ccccc3)cc12)NCC1CCOCC1	.	.	?	79µM
O=C(NC1CCCC1)c1ccc(-c2ccc(N3CCCCC3)nc2)cc1	.	.	.	.
O=C(Cc1cccn1-c1ccc(Cl)cc1)N1CCCC1	.	.	.	?
COCCCn1c(C)cnc1C1CCN(C(=O)Nc2ccc3c(c2)OCCO3)C1 (stereo not drawn)	.	44.7µM	.	.
Cc1ccc(CN2CC(O)CN([S+](=O)([O-])c3ccccc3)CC2=O)cc1 (stereo not drawn)	/	/	?	.
O=C(Nc1cccc(C(F)(F)F)c1)N[C@H]1[C@H](O)[C@@H](N2CCC(Cc3ccccc3)CC2)[C@@H]2OC[C@H]1O2	.	.	35.5µM	?
CC1=C[C@@H](CNS(=O)(=O)c2ccc(Cl)cc2)[C@H](C(C)C)C[C@H]1CC(=O)N1CCOCC1	?	.	31.6µM	?
COc1ccc(-c2cc3c(nc2-c2ccccc2)nc(C(=O)NCCN(C)C)n3C)cn1	.	.	79µM	?
CN(C)c1cc(=O)c2ccnc(-c3ccccc3Oc3ccccc3)c2o1	.	.	?	?
SMILES	hNpr1 antagonist	Luciferase inh	3T3 cytotox	HEK293 tox
O=C(C1CCCN(C(=O)C2CCCC2)C1)N1CCC(c2nc3ncccc3[nH]2)CC1 (stereo not drawn)	/	/	.	.
O=C(Nc1ccc(F)cc1)c1ccn2nccc2c1	.	50.1µM	.	?
CN(C)c1cc(=O)c2ccnc(Nc3cccnc3)c2o1	.	.	79µM	.
COCCNC(=O)c1nc2nc(-c3ccccc3)c(Cl)cc2n1C	.	.	?	?
COc1ccccc1-c1cn2c(n1)CO[C@@H](CNCc1ccc(F)cc1)C2	.	.	?	71µM
CN1c2cc(C(=O)NC3CCCCC3)ccc2C(=O)N2CCCCC21 (stereo not drawn)	.	.	.	?
Cn1ccc2c(C(=O)NCC3CCC(=O)N3)nc(-c3ccccc3O)cc21 (stereo not drawn)	.	.	40µM	?
